From PubChem BioAssay AID1851 (National Center for Advancing Translational Sciences (NCATS), 2009)
“And” between values parts separate entries of the source, which are not always exact repeats. Equal values may be shown once. Out of some 16,000 compounds screened, about 4,000 (25%) were called active. Another 26% or so got no clear call; they are omitted. These entries were drawn from the full list. Unmarked numbers belong to inactive results. Calls follow the shape of the dose curve; as a rule, active = well fitted curve in the direction sought with a large enough effect; inconclusive = small, poorly fitted or top-dose-only effect, or effect the other way; inactive = no such curve, though single readings can be large or run the other way.

Biological target: Cytochrome P450 2C9 (Homo sapiens) (UniProt P11712)
Sequence (P11712 whole entry, looked up): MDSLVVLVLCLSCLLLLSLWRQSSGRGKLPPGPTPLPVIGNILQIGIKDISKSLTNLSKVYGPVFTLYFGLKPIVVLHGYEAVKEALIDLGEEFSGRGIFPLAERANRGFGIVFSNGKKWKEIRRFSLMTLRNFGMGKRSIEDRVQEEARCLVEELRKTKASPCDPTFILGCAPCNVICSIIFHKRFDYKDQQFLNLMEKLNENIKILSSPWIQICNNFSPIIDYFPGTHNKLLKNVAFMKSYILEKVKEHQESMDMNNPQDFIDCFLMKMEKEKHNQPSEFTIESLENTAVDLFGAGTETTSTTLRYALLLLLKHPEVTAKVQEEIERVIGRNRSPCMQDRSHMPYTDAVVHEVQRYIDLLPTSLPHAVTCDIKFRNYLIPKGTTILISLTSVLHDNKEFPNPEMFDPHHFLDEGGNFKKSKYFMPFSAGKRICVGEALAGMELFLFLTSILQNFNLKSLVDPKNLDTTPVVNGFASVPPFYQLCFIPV
Assay: Cytochrome panel assay with activity outcomes
Conditions: recombinant CYP, pro-luciferin dealkylation, luminescence, p450-cyp2c9; series mostly up to 57.1 µM
% is scaled to controls: 0 for no effect and ±100 for the full control effect.

| SMILES | activity, negative = inhibition | AC50 |
| --- | --- | --- |
| CCOC(=O)C1=C(C)OC(N)=C(C#N)C12C(=O)N(C)c1ccccc12 (configuration not stated) | inactive | – |
| CCOc1ccc(C2C(C#N)=C(N)Oc3c2c(=O)oc2ccccc32)cc1 (configuration not stated) | – | 0.0224 µM (active) |
| CC(C)C(=O)CP(=O)(O)O | 13.2% [at 11.4 µM] | – |
| Nc1nc(N)c(N=Nc2ccc([As](=O)(O)O)c(O)c2)c(N)n1 | -7.93% [at 11.4 µM] | – |
| CCCCn1c(N)c(C(=O)NCc2cccs2)c2nc3ccccc3nc21 | – | 14.1 µM (active) |
| CC(C)[C@@]1(NC(=O)[C@@H]2C[C@H]3c4cccc5[nH]cc(c45)C[C@@H]3N(C)C2)O[C@@]2(O)[C@H]3CCCN3C(=O)[C@H](Cc3ccccc3)N2C1=O | – | 2.51 µM (active) and 6.31 µM (active) |
| COc1c2c(cc3c1OCO3)CCN(C)C2 | 20.3% [at 25.6 µM] | – |
| CCCN1CCC[C@H](c2cccc(C#N)c2)C1 | inactive | – |
| O=C(/C=C\c1ccc(Cl)cc1)N[C@@]12CCC(=O)[C@@H]3Oc4c(O)ccc5c4[C@@]31CCN(CC1CC1)[C@@H]2C5 | – | 15.8 µM (active) |
| C[N+]1(C)[C@@H]2CC[C@H]1CC(OC(=O)[C@@H](CO)c1ccccc1)C2 (some centres not stated) | inactive | – |
| COc1ccc2c(c1OC)CN1CCc3cc4c(cc3[C@H]1C2)OCO4 | inactive | – |
| O=C(Oc1ccccc1)N1CCC2(CCCN(Cc3ccccc3)C2)CC1 | inactive | – |
| c1ccc(C2CC2)c(OCC2=NCCN2)c1 | inactive | – |
| CNC[C@H](O)c1ccc(O)cc1 | -2.51% [at 25.6 µM] | – |
| O=c1c(O)c(-c2cc(O)c(O)c(O)c2)oc2cc(O)cc(O)c12 | – | 12.6 µM (active) and 10 µM (active) |
| Cc1c(OCC(F)(F)F)ccnc1CS(=O)c1nc2ccccc2[nH]1 (configuration not stated) | -13.7% [at 25.6 µM] | – |
| CC(=O)N1CCC2(CC1)CC(=O)c1cc(OCC(=O)N3CCN(C)CC3)ccc1O2 | inactive | – |
| CCN1CCN(c2ccc(NC(=O)C(C)C)cc2Cl)CC1 | inactive | – |
| O=c1[nH]c(=O)n([C@H]2C[C@H](O)[C@H](CO)O2)cc1/C=C\Br | inactive | – |
| CCC[C@@](C)(COC(N)=O)COC(=O)NC(C)C | inactive | – |
| C1C[C@@H]2CN(CCCN3CCOCC3)[C@@H](C1)O2 | -4.7% [at 11.4 µM] | – |
| COc1ccc(Cc2nccc3cc(OC)c(OC)cc23)cc1OC | inactive | – |

| SMILES | activity, negative = inhibition | AC50 |
| --- | --- | --- |
| N#CCCN | inactive | – |
| C[C@H](CC(C#N)(c1ccccc1)c1ccccc1)N1CCCCC1 | 6.88% [at 11.4 µM] | – |
| c1ccc(N2CCC3(CCNCC3)CC2)cc1 | inactive | – |
| O=S(=O)(O)/C(=C\c1ccccc1)c1ccccc1 (tested in a mixture with another compound) | -14.8% [at 11.4 µM] | – |
| CCOC(=O)c1c(NC(=O)C(c2ccccc2)c2ccccc2)sc2c1C1CCN2CC1 | – | 1.58 µM (active) |
| O=C(c1ccco1)N1CCC[C@@]2(CCN(Cc3ccncc3)C2)C1 | – | 3.16 µM (active) |
| CC[C@H](CO)NC(=O)[C@@H]1C=C2c3cccc4c3c(cn4C)C[C@@H]2N(C)C1 | inactive | – |
| O=[N+]([O-])O[C@H]1CO[C@H]2[C@H]1OC[C@@H]2O[N+](=O)[O-] | inactive | – |
| O=c1[nH]c(=O)n(CCc2ccc(F)cc2)c(O)c1C=NCCCN1CCOCC1 | inactive | – |
| CCCCn1c(O)c(C=NCCN2CCCCC2)c(=O)[nH]c1=O | inactive | – |
| Cc1nc2sccc2c(=O)n1-c1ccccc1Cl | inactive | – |
| Cc1nc(N)sc1CCN | inactive | – |
| CC(C)N[C@@H](C)Cc1ccc(I)cc1 | inactive | – |
| N#C/C(=C\c1ccc(O)c(O)c1)C(=O)NCCCNC(=O)/C(C#N)=C/c1ccc(O)c(O)c1 | inactive | – |
| CO[C@@H](C)[C@](O)(C(=O)OCC1=CCN2CC[C@@H](O)[C@H]12)C(C)C | inactive | – |
| C[C@@H]1O[C@H](OC2[C@@H](O)[C@H](O)C(O)[C@H](O)[C@H]2O)[C@@H](N)C[C@@H]1N=C(N)C(=O)O (some centres not stated) | 0.868% [at 11.4 µM] | – |
| c1ccc2c(c1)[I+]c1ccccc1-2 | – | 1 µM (active) and 100 nM (active) |
| CC(C)CN1CCC2(CC1)CCN(S(C)(=O)=O)CC2 | inactive | – |
| Cc1c2cc[n+](CCN3CCCCC3)cc2c(C)c2c1[nH]c1ccc(O)cc12 | 17.8% [at 11.4 µM] | – |
| NC1=Nc2ccccc2Oc2ccccc21 | inactive | – |
| CN1CC[C@@]2(CCCN(C(=O)c3csnn3)C2)C1 | inactive | – |
| COC[C@H]1OC(=O)c2coc3c2[C@@]1(C)C1=C(C3=O)[C@H]2CCC(=O)[C@@]2(C)C[C@H]1OC(C)=O | inactive | – |

| SMILES | activity, negative = inhibition | AC50 |
| --- | --- | --- |
| C[N+]12CCC(CC1)[C@@H](OC(=O)C(O)(c1ccccc1)c1ccccc1)C2 | -16.5% [at 25.6 µM] | – |
| COc1cc(C(=O)OC2C[C@H]3CC[C@@H](C2)N3C)ccc1O (some centres not stated) | inactive | – |
| CCC(=Nc1cc(OC)ccc1OC)c1c(O)[nH]c(=O)[nH]c1=O | inactive | – |
| C[C@H](NC(C)(C)C)C(=O)c1cccc(Cl)c1 | inactive | – |
| Cc1ccc(C2(c3ccc(C)c(O)c3C)CCN(C)CC2)c(C)c1O | 7.08% [at 11.4 µM] | – |
| C=Cn1ccnc1P(=S)(c1nccn1C=C)C1CCCCC1 | – | 11.2 µM (active) |
| Nc1nc(N)c(N=Nc2ccc([As](=O)(O)O)cc2)c(=O)[nH]1 | 3.51% [at 11.4 µM] | – |
| NC(=NCCc1ccc(I)cc1)SCCCc1cnc[nH]1 | inactive | – |
| S=C=Nc1cccc(C2(N3CCCCC3)CCCCC2)c1 | inactive | – |
| O=C(O)C(=O)Cc1ccc2c(c1)OCO2 | 25.4% [at 11.4 µM] | – |
| COC(=O)c1cc2c(cn1)[nH]c1ccccc12 | inactive | – |
| CCCn1c(C)c(C(=O)c2ccc3ccccc3c2)c2ccccc21 | inactive | – |
| CC(C)[C@@]1(NC(=O)[C@@H]2C[C@H]3c4cccc5[nH]cc(c45)C[C@@H]3N(C)C2)O[C@]2(O)[C@H]3CCCN3C(=O)[C@H](Cc3ccccc3)N2C1=O | – | 2.51 µM (active) |
| CCN1C[C@@]2(COC)CC[C@H](O)[C@@]34[C@@H]2C[C@@H]([C@@H]13)[C@]1(O)C[C@@H](OC)C2C[C@H]4[C@H]1[C@H]2OC(C)=O | -9.7% [at 25.6 µM] | – |
| O=C(O)[C@@H]1C[C@H]1[C@@H](NP(=O)(c1ccccc1)c1ccccc1)c1ccccc1 | inactive | – |
| O=C(O)C[O][Sb][O]CC(=O)O | 3.17% [at 11.4 µM] | – |
| COc1cc(CNC(=O)CCCC/C=C\C(C)C)ccc1O | – | 1.26 µM (active) |
| COc1ccc(C[C@H]2c3cc(OC)c(OC)cc3CCN2C)cc1OC | inactive | – |
| NS(=O)(=O)C[C-]1C=C[CH]([Sb-]([Cl])([Cl])([Cl])([Cl])[Cl])C=C1.c1ccncc1 (configuration not stated) | 2.33% [at 11.4 µM] | – |
| Brc1c(NC2=NCCN2)ccc2nccnc12 | inactive | – |
| COCCn1c(SCc2nc3sc(C(=O)OC)c(C)c3c(=O)[nH]2)nc2ccccc21 | – | 0.891 µM (active) |
| Cc1cc(Cc2cc(C)c(N)cc2N)c(N)cc1N | -2.47% [at 11.4 µM] | – |

| SMILES | activity, negative = inhibition | AC50 |
| --- | --- | --- |
| CC(C)C[C@H]1C(=O)N2CCC[C@@H]2[C@@]2(O)O[C@](NC(=O)[C@@H]3C=C4c5cccc6[nH]cc(c56)C[C@@H]4N(C)C3)(C(C)C)C(=O)N12 | inactive | – |
| COC(=O)C1=Nc2ccccc2/C1=C\c1c(O)n(-c2ccc(OC)cc2)c(=O)[nH]c1=O | – | 1.26 µM (active) |
| C[C@]12N[C@H](Cc3ccccc31)c1ccccc12 | inactive | – |
| CCS(=O)(=O)Nc1cccc(C(=C2CCCCC2)c2cnc[nH]2)c1 | – | 0.631 µM (active) |
| CCNC(=O)[C@@H]1O[C@@H](n2cnc3c(N)ncnc32)[C@@H](O)[C@H]1O | inactive | – |
| CC[C@]1(c2cccc(O)c2)CCCCN(C)C1 | 5.89% [at 25.6 µM] | – |
| C=C1[C@@H]2C[C@@]3([C@H]1O)[C@H]1C[C@@H]4[C@@]5(C)CC[C@H](O)[C@]4([C@H]1N(CC)C5)[C@H]3C[C@H]2O | inactive | – |
| CCn1cnc2c(Nc3cccc(Cl)c3)nc(N[C@@H]3CCCC[C@H]3N)nc21 | inactive | – |
| c1cc(CN2CCC3(CCNCC3)CC2)ccn1 | inactive | – |
| CC[n+]1c(/C=C/N(C)c2ccccc2)sc2ccc(Cl)cc21 | inactive | – |
| C[C@@H]1[C@@H](C)N1C[C@H](O)Cn1ccnc1[N+](=O)[O-] (some centres not stated) | 21.8% [at 11.4 µM] | – |
| CN1C[C@H](C(=O)N[C@@]2(C)O[C@@]3(O)[C@H]4CCCN4C(=O)[C@@H](Cc4ccccc4)N3C2=O)C=C2c3cccc4[nH]cc(c34)C[C@@H]21 | -17.2% [at 11.4 µM] | – |
| C[C@@H]1OC=C2[C@@H](O)[C@H]3O[C@H]3C(=O)[C@@]23[C@H]1[C@H]1C2=C([C@@H](O)[C@H]4O[C@@H]4C2=O)[C@@H]3O[C@@H]1C | 19.8% [at 11.4 µM] | – |
| c1ccc(N2CC[C@@]3(CCCNC3)C2)cc1 | inactive | – |
| COc1ccc(NC(=O)NC2CC3CCCC(C2)N3Cc2ccccc2)cc1 (configuration not stated) | inactive | – |
| NCCCC[C@H](N[C@@H](CCc1ccccc1)C(=O)O)C(=O)N1CCC[C@H]1C(=O)O | inactive | – |
| COc1cc2c(cc1O)[C@H]1Cc3ccc(OC)c(O)c3CN1CC2 | -28.6% [at 25.6 µM] | – |
| CCCCC/C=C\C/C=C\C/C=C\C/C=C\CCCC(=O)Nc1ccc(O)cc1 | – | 5.01 µM (active) |
| COc1cc2c(cc1OC)[C@@]13CCN4C=C5CCO[C@H]6CC(=O)N2[C@@H]1[C@@H]6[C@H]5C[C@H]43 | -3.46% [at 11.4 µM] | – |
| NCCP(=O)(O)O | 4.14% [at 11.4 µM] | – |
| COC1=CC(=O)O[C@@H](/C=C\c2ccccc2)C1 | -17.6% [at 25.6 µM] | – |
